Compounds with a hit are over-represented: about 19% of the library has one in this group of screens.
Marburg entry inh: qHTS for inhibitors of binding or entry into cells for Marburg Virus; Marburg virus pseudotyped entry inhibition, cell reporter; Potency, µM (series often up to 37.8 µM), for inactives: top-dose activity change, negative = inhibition, most hits filed as inhibitors; 1.8% of 300,000 active; calls by dose curve; tested in HEK293 cells; also: potency is read from the fitted curve at half-maximal effect; % is scaled to controls: 0 for no effect and ±100 for the full control effect
Pf growth 96h: Primary qHTS for delayed death inhibitors of the malarial parasite plastid, 96 hour incubation | 6.9% of 320,000 active | Potency, µM (highest dose often 28.7 µM), for inactives: top-dose activity change, negative = inhibition, actives largely listed as inhibitors | P. falciparum luciferase reporter growth, 96 h; also: potency is read from the fitted curve at half-maximal effect; % is scaled to controls: 0 for no effect and ±100 for the full control effect
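Plates of compound plus infected erythrocytes (2% hematocrit, 0.05% parasitemia final) incubate 96 hours, 37 C, 5% CO2. Detection reagent added; reduced luminescence from the parasites' luciferase reporter flags inhibition.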
Lassa entry inh: qHTS for Inhibitors of binding or entry into cells for Lassa Virus. Lassa virus pseudotype entry inhibition, cell reporter. 1.2% of 300,000 active. Potency, µM (titrated, usually from 37.9 µM), without a hit: top-dose activity change, negative = inhibition, usual class: inhibitors. AID 540256, 2011; calls by dose curve; tested in HEK293 cells; also: potency is read from the fitted curve at half-maximal effect; % is scaled to controls: 0 for no effect and ±100 for the full control effect; nearly all actives have a fitted effect of over 50% in size
Pf growth 48h: Primary qHTS for delayed death inhibitors of the malarial parasite plastid, 48 hour incubation; P. falciparum luciferase growth in erythrocytes, 48 h; Potency, µM (highest dose often 28.7 µM), without a hit: at the top dose activity change, negative = inhibition, usual class: inhibitors; 5.9% of 310,000 active; AID 504832, 2011; also: potency is read from the fitted curve at half-maximal effect; % is scaled to controls: 0 for no effect and ±100 for the full control effect
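Luciferase-expressing parasites in RBCs, 2% Hct / 0.1% parasitemia final; RPMI 1640 + 0.5% Albumax; 37 C, 5% CO2, one generation; luminescence read-out, lower signal = inhibition.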
Shiga toxin inh: A qHTS for Small Molecule Inhibitors of Shiga Toxin. inhibition, % at 38.7 µM. AID 2315, 2010. 9.2% of 290,000 active. Vero cells, Shiga toxin protein synthesis inhibition reporter; in the data active = inhibition mostly above about 28%, no sharp cut-off; inactive = mostly below about 43%; also: 0% is about no effect
CHX counter: Cycloheximide Counterscreen for Small Molecule Inhibitors of Shiga Toxin | cell reporter, cycloheximide protein synthesis inhibition counterscreen | max response, % | 12% of 300,000 active | AID 2314, 2010; in the data active = max response mostly above about 13%, no sharp cut-off; inactive = mostly below about 14%; also: read at 38.3 µM for the half of the compounds with a filed dose; 0% is about no effect
The depositor's hits bear a star; i = inactive; ? = inconclusive; / = no result shown; ! = not active in a repeat; [ ] = remark or other dose. Unless noted, calls follow the shape of the dose curve; as a rule, active = well fitted inhibition curve with a large enough effect; inconclusive = small, poorly fitted or top-dose-only effect, or another doubt; inactive = no such curve, though single readings can be large or run the other way.

SMILES | Marburg entry inh | Pf growth 96h | Lassa entry inh | Pf growth 48h | Shiga toxin inh | CHX counter
CCC(CC)C(=O)c1c[nH]c(C(=O)NCc2ccco2)c1 | -7% | 7% | ? | -6% | 11 | 6
COC1CCN(C(=O)c2ccc3oc(Cc4ccc(Cl)cc4)nc3c2)CC1 | / | 220% | / | -4% | -4 | 10
CC(C)(C)S(=O)(=O)Cc1nc(-c2ccc(Cl)c(Cl)c2)cs1 | -8%[46.1 µM] | 46% | -24% | ? | 65* | 30*
CC(C(=O)NC(=O)NC1CCCCC1)N1CCN(c2ccccn2)CC1 (stereo not drawn) | 0%[46.1 µM] | -9% | -17% | -1% | 40 | 0
Oc1ccc(Nc2nc(-c3ccc4ccccc4c3)cs2)cc1 | 2% | ? | / | / | 121* | 49*
CC[C@@]1(c2ccccc2)NC(=O)N(C)C1=O | / | -22% | / | -19% | / | /
O=C(Nc1cccnc1)Nc1cc(Cl)cc(Cl)c1 | -15% | ? | 1% | ? | -1 | 1
O=C(NC(=S)Nc1nc2c(s1)CCCC2)c1ccccc1 | ? | -13% | ? | 146% | 95* | 58*
COC(=O)c1ccc(CN2C(=O)NC3(CCCCC3)C2=O)cc1 | ? | 66% | ? | 50% | 61* | 119*
O=C(c1cc2ccccc2c(=O)o1)N1CCCCCC1 | 7% | 3% | ? | 3% | 141* | 71*
Cc1nnc(NC(=O)c2cccc(F)c2)s1 | ? | ? | 2% | 102% | -3 | 7
CC1(C)Cc2cccc(Oc3ccc(S(=O)(=O)N4CCCC4)cn3)c2O1 | ? | ? | -29% | 12µM* | 0 | 9
O=C(COc1ncnc2ccccc12)Nc1cc([N+](=O)[O-])ccc1F | -3%[46.1 µM] | 5.2µM* | -5% | 3% | -12 | 5
COc1ccc(Br)cc1CN1CCN(CCO)CC1 | 4% | -20% | 46%[14.3 µM] | 12% | 18 | -3
CCC(=O)Nc1ccc2c(c1)ncn2-c1ccccc1C | -3%[46.1 µM] | i | -5%[46.1 µM] | -28% | 14 | -3
Cc1noc(N)c1C(=O)Nc1ccc(C(C)(C)C)cc1 | 11% | 7% | -10% | 292% | 136* | 40*
CN(C)c1ccc(C(CNS(=O)(=O)c2ccc(F)cc2)c2c[nH]c3ccccc23)cc1 (stereo not drawn) | -27% | 0% | -9% | -18% | -7 | -3
Cc1nc(CCNC(=O)C2CCC(=O)N(CCc3cccc(F)c3)C2)sc1C (stereo not drawn) | 4% | 15µM* | 1% | 9% | -2 | -1
O=C(N/N=C/c1ccccn1)c1cc([N+](=O)[O-])cc([N+](=O)[O-])c1 | / | 23% | / | ? | -5 | 8
CSc1ccc(S(=O)(=O)NCc2ccccc2)cc1 | 0% | / | 22% | 25% | -6 | 7
COc1ccc2ccccc2c1/C=N/Nc1cccc(C(=O)O)c1 | 3%[46.1 µM] | 7% | 13% | 65% | 134* | 72*
Cc1ccc2c(c1)c(N=O)c(O)n2Cc1ccc(Cl)cc1 | 3%[46.1 µM] | -34% | ? | 12µM* | 13 | -7
O=C(COc1ccc(S(=O)(=O)N2CCOCC2)cc1)NCc1ccccc1 | -14% | -25% | -1% | ? | -37 | 5
C/C(N)=C(/C#N)C(=O)COC(=O)c1ccccc1Cc1ccccc1 | -5% | 4% | -3% | -17% | 22 | 18*
CCn1nc(C)cc1C(=O)NC1CCCc2c1cnn2-c1cc(F)cc(F)c1 (stereo not drawn) | ? | 18% | ? | -4% | 13 | 11
SMILES | Marburg entry inh | Pf growth 96h | Lassa entry inh | Pf growth 48h | Shiga toxin inh | CHX counter
CCCn1nnnc1SCC(=O)N1CCCc2ccccc21 | 1%[46.1 µM] | 72% | ? | 78% | 108* | 48*
Cc1ccnc(NC(=O)c2cc3c(=O)oc4ccc(C)cc4c3s2)c1 | 17%[46.1 µM] | 0% | 8% | 6% | 12 | 10
Brc1ccc(-c2csc(NNC3=NCCCCC3)n2)cc1 | -13% | ? | ? | 10µM* | 42 | 25*
CC(=O)c1cccc(NC(=O)c2sc3nc4c(cc3c2N)CCCC4)c1 | ? | / | 6%[46.1 µM] | / | / | /
Cn1ncc2c(NCc3ccccc3)ncnc21 | -14% | -1% | 6% | 18% | 8 | 13*!
COc1ccc(C(=O)Nc2ccccc2N2CCCC2)cc1 | / | 4% | / | 7% | 2 | -2
COc1cc(OC)cc(C(=O)N/N=C/c2ccc(OC)c(COc3ccc(F)cc3)c2)c1 | ? | -19% | ? | 21% | -25 | -6
Cc1cccc(C)c1N=C1NN=C(c2ccccc2F)CS1 | ? | ? | 0% | -2% | 14 | 7
CCNS(=O)(=O)c1ccc(CCC(=O)Nc2cc(Cl)ccc2Oc2ccccc2)cc1 | ? | 8.3µM* | ? | ? | -15 | -1
COC(=O)c1ccc(CSc2nc(C(F)F)cc(C)c2C#N)o1 | -22% | / | -18% | / | / | /
COc1ccc(N2CCN(C(=O)CCC(=O)N3CC(C)Oc4ccccc43)CC2)cc1 (stereo not drawn) | / | 49% | / | 11% | -6 | 0
CCC(C)c1ccc(NC(=O)NCc2cccnc2)cc1 (stereo not drawn) | ? | 18% | -25% | -7% | 14 | 26*
Cc1ccc(NC(=O)N2Cc3ccccc3CC2C(=O)NC(C)(C)C)cc1 (stereo not drawn) | 1% | ? | 8% | -23% | 14 | -3
Cc1ccc(S(=O)(=O)N2CCCCC2)cc1NC(=O)Nc1ccc(Cl)cc1Cl | / | 15% | / | 7% | -15 | -1
CCOC(=O)C1(CCCc2ccccc2)CCN(C(=O)[C@@H]2C[C@@H](C)NC(=S)N2)CC1 | ? | ? | 0% | ? | 14 | 5
COc1cccc(-c2ccc3c(N)c(C(=O)NC4CC4)sc3n2)c1 | ? | -14% | ? | -3% | 104* | 37*
Cc1cccc(C)c1OCc1cc(C(=O)NCc2ccc(Cl)s2)no1 | / | 10µM* | / | 15% | 7 | 18*
O=C(O)c1ccc(-c2ccc3cc(C45CC6CC(CC(C6)C4)C5)c(O)cc3c2)cc1 | / | / | / | / | 28* | 45*
CCn1nc(C(=O)Nc2nc3ccc(C)cc3s2)c2ccccc2c1=O | -5% | / | -23% | 19% | 10 | 6
Cc1cccc(-n2c(SCC(=O)O)nc3sc4c(c3c2=O)CCCC4)c1 | / | 33% | / | -8% | -10 | 0
CCCCCCCCCCn1ccc(=N)cc1 | ? | ? | 1.8µM* | 0.21µM* | -19 | 0
CC1(C)Cc2c(cnn2-c2ccccc2)C(NC(=O)CCCn2cncn2)C1 (stereo not drawn) | -10% | 12µM* | ? | -19% | 29 | 24*

Assay outcomes deposited in PubChem by National Center for Advancing Translational Sciences (NCATS).
